# In article PMC5540273 (PLoS ONE, 2017):
# Legend:
# Conditions in all cases: concentration: 1 μM, replicates: in singlicate; n = 1
# [1] = tested on: RPS6KA4(Kin.Dom.1-N-terminal)
# [2] = tested on: RPS6KA4(Kin.Dom.2-C-terminal)
# [3] = tested on: RPS6KA5(Kin.Dom.1-N-terminal)
# [4] = tested on: RPS6KA5(Kin.Dom.2-C-terminal)
# [5] = tested on: T1, RSK1(Kin.Dom.1-N-terminal)
# T1 construct: gene RPS6KA1
# [6] = tested on: T2, RSK1(Kin.Dom.2-C-terminal)
# T2 construct: gene RPS6KA1
# [7] = tested on: T3, RSK2(Kin.Dom.1-N-terminal)
# T3 construct: gene RPS6KA3
# [8] = tested on: T4, RSK2(Kin.Dom.2-C-terminal)
# T4 construct: gene RPS6KA3
# [9] = tested on: T5, RSK3(Kin.Dom.1-N-terminal)
# T5 construct: gene RPS6KA2
# [10] = tested on: T6, RSK3(Kin.Dom.2-C-terminal)
# T6 construct: gene RPS6KA2
# [11] = tested on: T7, RSK4(Kin.Dom.1-N-terminal)
# T7 construct: gene RPS6KA6
# [12] = tested on: T8, RSK4(Kin.Dom.2-C-terminal)
# T8 construct: gene RPS6KA6
# S6K1 = tested on: S6K1
# SBK1 = tested on: SBK1
# SGK2 = tested on: SGK2
# SGK3 = tested on: SGK3
# SGK = tested on: SGK
# SIK2 = tested on: SIK2
# SIK = tested on: SIK
# SLK = tested on: SLK
# 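Also: KINOMEscan kinase panel screen.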
Compound,%Inh [1] [%],%Inh [2] [%],%Inh [3] [%],%Inh [4] [%],%Inh [5] [%],%Inh [6] [%],%Inh [7] [%],%Inh [8] [%],%Inh [9] [%],%Inh [10] [%],%Inh [11] [%],%Inh [12] [%],%Inh (S6K1) [%],%Inh (SBK1) [%],%Inh (SGK2) [%],%Inh (SGK3) [%],%Inh (SGK) [%],%Inh (SIK2) [%],%Inh (SIK) [%],%Inh (SLK) [%]
c1ccc(-c2n[nH]cc2Nc2ccnc3ccccc23)nc1 [GW694077],3,56,5,56,19,16,27,24,0,30,1,6,33,25,61,47,89,0,0,0
Cl.NC(=O)c1cccc(Nc2nccc(Nc3ccc(Oc4c(Cl)cccc4Cl)c(Cl)c3)n2)c1 [GW659009],0,0,0,5,0,0,0,5,3,0,0,0,0,24,4,0,19,0,90.2,0
O=C(O)C(F)(F)F.O=C(O)C(F)(F)F.O=c1[nH]ccc2nc(N[C@@H]3CCCNC3)nc(Nc3ccc(S(=O)(=O)N4CCOCC4)cc3)c12 [GSK2177277],98.7,98.5,77,74,96,75,99.7,11,99.3,90.2,99.4,52,98.8,92.7,96.1,99.2,88,84,78,98.4
CN1CCN(Cc2cccc(-c3ccc4c(Nc5ccc(Oc6ccccc6)cc5)ccnc4c3)c2)CC1 [GW578342],0,0,0,21,26,99.1,0,15,0,7,0,0,0,11,0,1,7,1,0,0
CCS(=O)(=O)c1ccc(OC)c(Nc2nccc(-c3c(-c4cccc(NC(=O)c5c(F)cccc5F)c4)nn4ncccc34)n2)c1 [GSK326180],16,0,25,0,64,0,0,0,29,0,0,0,6,0,5,0,0,0,3,54
Oc1cc(Nc2ccnc3cc(I)ccc23)ccc1F [GW552771],0,0,5,0,0,29,13,26,0,0,7,87,35,8,2,1,19,57,29,16
Cl.Cl.NCC(C(=O)Nc1cc(Br)c(-c2ccnc3[nH]ccc23)s1)c1ccccc1 (stereo not shown) [GSK1269851],18,1,10,5,6,0,24,2,100,3,0,2,35,3,0,24,28,0,0,14
Cc1cccc(Nc2nc(N[C@H]3CCNC3)ncc2C(N)=O)c1.Cl [GSK2197149],0,0,2,0,22,31,31,0,23,4,30,23,5,42,12,0,0,30,35,30
Cn1cc(-c2ccc3c(c2)CCN3C(=O)Cc2cccc(Cl)c2)c2c(N)ncnc21 [GSK2606590],22,0,40,0,4,0,1,0,16,0,0,19,0,9,0,0,0,0,10,67
CNC(=O)c1ccccc1Nc1nc(Nc2ccc(N3CCOCC3)cc2)ncc1Cl.Cl [GSK1576028],99.7,0,90,44,100,54,100,0,99.3,25,99.3,38,97,90.5,50,87,97.1,92.4,99,99.5
CCc1ccc(-c2ccc3c(c2)-c2c(cnn2C)S(=O)(=O)N3C)cc1,5,0,7,0,10,0,0,29,17,13,0,0,4,0,0,0,0,4,6,0
COc1cc2c(cc1OCCN1CCNCC1)ncc1c3ccc(C#N)cc3[nH]c21,0,20,0,38,13,12,54,0,16,0,73,7,52,63,46,34,67,79,18,23
Clc1ccc(-c2nn3ncccc3c2-c2ccnc(Nc3ccc4c(c3)OCCO4)n2)cc1 [GW829116],4,0,0,8,18,32,23,0,0,0,0,88,9,0,0,0,35,30,1,87
COc1cccc(NC(=O)NC2CCN(c3ccnc(Nc4cc(OC)c(OC)c(OC)c4)n3)C2)c1 (stereo not shown) [GSK1379763],0,0,0,35,12,4,0,8,12,0,0,0,0,15,0,7,0,4,0,42
Fc1ccc(-c2ncn(C3CCNCC3)c2-c2ccnc(Oc3ccc(-c4ccccc4)cc3)n2)cc1 [SB-245391],12,0,0,6,27,0,34,41,0,0,18,9,11,52,18,12,12,4,12,0
CC(=O)Nc1nc2cnc(Nc3cc(NC(=O)c4cccc(C5(C#N)CC5)c4Cl)ccc3C)nc2s1,0,0,14,5,0,25,0,0,0,10,0,18,14,0,0,0,0,6,29,23
COc1cc(Nc2nccc(-c3c(-c4cccc(NC(=O)c5c(F)cccc5F)c4)nn4ccccc34)n2)cc(OC)c1OC [GSK323521],25,0,27,0,5,14,32,47,25,9,0,23,7,17,26,7,22,0,30,25
